The text below walks through data of PubChem BioAssay AID485298 (National Center for Advancing Translational Sciences (NCATS), 2010).

Hit rate of the full screen: of about 320,000 compounds, about 740 (0.23%) were called active. About 2% were inconclusive and are not listed. The full list was thinned out, with actives kept by preference. A number with no mark means an inactive call. Calls come from the whole dose curve; as a rule, active = well fitted activation curve with a large enough effect; inconclusive = small, poorly fitted or top-dose-only effect; inactive = no such curve, though single readings can be large or run the other way.
Potency is the fitted concentration of half-maximal effect.

The assay in a line: qHTS Assay for Small Molecule Inhibitors of Mitochondrial Division or Activators of Mitochondrial Fusion. For growth rescue (activation): % of control where 0% means no effect. Note: nearly all actives have a fitted effect of over 45% in size. The following applies: S. cerevisiae fusion-defective mutant growth rescue, CellTiterGlo 48 h; series mostly up to 46.1 µM; growth rescue (activation): at the top concentration. The source says: NIH Chemical Genomics Center [NCGC] NIH Molecular Libraries Probe Production centers Network [MLPCN] MLPCN Grant: MH081279-01 Assay Submitter (PI): Jodi M. Nunnari NCGC Assay Overview: The budding yeast S. cerevisiae is a powerful system to study mitochondrial fusion. Unlike other organisms, yeast cells without functional mitochondrial DNA (mtDNA) can be propagated and studied as long as they maintain a mitochondrial compartment and are provided with a fermentable carbon source. When mitochondrial fusion is blocked in yeast, mitochondrial tubules rapidly fragment and division continues unopposed. Under conditions where fusion is compromised in mammalian cells, nearly identical changes in mitochondrial structure have been observed. Thus, these findings indicate that steady state mitochondrial structure in cells is a characteristic and specific indicator of fusion activity. Mounting evidence has pointed to a connection between mitochondrial dynamics and apoptosis in mammalian cells. These studies indicate that in mammalian cells mitochondrial dynamics are more integrated into cellular processes than in yeast cells and have evolved not only to distribute the organelle but also to aid in the regulation of cellular homeostasis. Mitochondrial fusion proteins attenuate apoptosis by inhibiting the release of cytochrome c from mitochondria, in part by controlling cristae structures. Thus, small molecules that inhibit mitochondrial […] may promote apoptosis and potentially act as novel chemotherapeutics and stimulation of apoptosis has become an attractive target of anti-cancer therapies. To identify inhibitors of mitochondrial division, we exploit the growth phenotypes of mitochondrial fusion-defective mutants. The temperature sensitive fusion alleles, such as fzo1-1 and mgm1-5, cause mitochondrial membranes to fragment in cells under non-permissive conditions and cells lose mtDNA, and are unable to grow in the presence of non-fermentable carbon source glycerol. Inhibiting mitochondrial division rescues growth. We have developed and optimized a luminescence cell viability assay in 1536 well format for the identification of inhibitors in the yeast mitochondrial fusion-defective assay.
The yeast glycerol stocks where kindly supplied by the laboratory of Dr. Jodi Nunnari, University of California, Davis. All yeast glycerol stock solutions were stored in single use aliquots at -80C. The CellTiterGlo luminescence reagent, containing luciferase and luciferin, were purchased from Promega, and the reagents were stored according to manufacturer's instructions. The Buffer components for the YPEG yeast growth medium were purchased from Sigma-Aldrich (St. Louis, MO). YPEG growth medium: 1% (w/v) yeast extract, 2% (w/v) Bacto-peptone, 3% Ethanol, 3% glycerol, 0.4mM Tryptophan, 0.36mM Adenine. qHTS Assay Protocol: 1.#Dispense 2.5 ul yeast growth medium per 1536 well plate. 2.#Transfer 23 nl per well of compound to plate. 3.#Dispense 2.5 ul yeast solution at appropriate seeding density per well. 4.#Incubate for 48 hours at 37C. 5.#Dispense 5 ul of CellTiterGlow solution per well. 6.#Incubate at ambient for 10 minutes. 7.#Read using bio-luminescence protocol on Viewlux.
Background: In qHTS, concentration-response curves come from the screen itself.
As to `O=C1CCCC2=C1C(c1cccs1)CC(=O)N2c1ccc(F)cc1` (stereo not drawn), the “growth rescue (activation)” value is 3.59%.

`Cn1ncc2c(Nc3cccc4ccccc34)ncnc21`: the “growth rescue (activation)” value is 2.67%.

For the molecule `CCOC(=O)C(=CNNc1ccsc1C(=O)OC)C(=O)OCC`, the “growth rescue (activation)” value is -8.56%.

On to `CC(=O)/C(C)=N/O`, for which the Potency was 20.6 µM (active).

Take `CN(c1ccccc1)S(=O)(=O)c1cc(C(=O)Nc2nc3ccccc3[nH]2)ccc1Cl`: the Potency is 12.6 µM (active).

Turning to `COc1ccc(/C=C/c2c(-c3cccc(C)c3)oc3ccc(-c4ccc5c(c4)OCO5)cc23)cc1`, the “growth rescue (activation)” value is -0.013%.

Turning to `CCOC(=O)[C@@H]1[C@H]2COc3ccc(Br)cc3[C@H]2N2C(=O)N(c3ccc(Cl)cc3)C(=O)[C@@]12C`, the “growth rescue (activation)” value was 9.23%.

As to `O=S(=O)(NC1CCN(S(=O)(=O)c2ccc3c(c2)OCCO3)CC1)c1c(F)cccc1F`, the “growth rescue (activation)” value is 11.2%.

For the molecule `N#Cc1nc(Cc2cccc3ccccc23)oc1NCc1ccc2c(c1)OCO2`, the Potency is 11.2 µM (active).

Turning to `O=C(CN1CCSCC1)N/N=C/c1ccc(F)cc1`, the “growth rescue (activation)” value was -0.82%.

Consider `COc1cc(NC(=O)CSc2nc3nc(C)c(Cc4ccc(C)cc4)c(C)n3n2)cc(OC)c1OC`, for which the “growth rescue (activation)” value is -1.46%.

Take `O=C(N/N=C/c1c(Cl)[nH]c2ccccc12)c1sc2ccccc2c1Cl`: the Potency was 15.8 µM (active).

Regarding `CC1(C)Cc2ccccc2/C(=C/C(=O)c2ccccc2)N1`, the “growth rescue (activation)” value was 0.576%.

Consider `OCC[C@H]1C[C@H](O)[C@@H](O)[C@]2(CCc3ccccc3O2)O1`, for which the “growth rescue (activation)” value was -1%.

As for `COc1ccc(OC)c(C(=O)NC(CC(N)=O)c2ccc(N3CCC(N4CCCCC4)CC3)c([N+](=O)[O-])c2)c1` (stereo not drawn), the “growth rescue (activation)” value is -2.61%.

Regarding `COc1ccc(Cl)cc1NS(=O)(=O)c1cccc(C(=O)NC2CCC(O)CC2)c1` (stereo not drawn), the “growth rescue (activation)” value was -6.5%.

For `O=C(/C=C/c1ccccc1)Oc1coc(CSc2ncccn2)cc1=O`, the “growth rescue (activation)” value was 0.25%.

Take `CCOC(=O)C1=C(N)N(c2ccc(C)cc2)C2=C(C(=O)CCC2)C1c1cccs1` (stereo not drawn): the Potency was 20 µM (active).

In the case of `O=C(CNc1cccc(S(=O)(=O)N2CCCCC2)c1)Nc1ccccc1F`, the “growth rescue (activation)” value is 1.75%.

With `Nc1c(C(=O)OCC(=O)Nc2ccc(OC(F)F)cc2)[nH]c(=O)[nH]c1=O`, the “growth rescue (activation)” value is -0.106%.

Consider `CC(=O)NC(c1cccs1)c1cc(Br)c2cccnc2c1O` (stereo not drawn), for which the “growth rescue (activation)” value is 7.37%.

`O=C1c2cccc3cccc(c23)C(=O)N1CCCCCc1n[nH]c(=S)o1`: the “growth rescue (activation)” value was 7.17%.

For `O=S(=O)(c1cccc(C(F)(F)F)c1)N1CCN(c2cnccn2)CC1`, the “growth rescue (activation)” value is 6.36%.

`CCCCN(C)CCCNC(=O)c1cc(-c2cccs2)nc2ccccc12`: the “growth rescue (activation)” value is -16.6%.

Regarding `CC(=O)Nc1cccc(Nc2nc(-c3cccs3)nc3ccccc23)c1`, the “growth rescue (activation)” value was 27.5%.

As for `COC(=O)COc1ccc(C2NC(=O)NC(C)=C2C(=O)NCc2ccccc2)cc1OC` (stereo not drawn), the “growth rescue (activation)” value was -4.71%.

As for `CCCCNC(=O)C1CCC(CNS(=O)(=O)c2ccc(NC(C)=O)cc2)CC1` (stereo not drawn), the “growth rescue (activation)” value was -18.1%.

For `CC(/C=C/C1(O)C(C)CC(=O)CC1(C)C)OC1OC(CO)C(O)C(O)C1O` (stereo not drawn), the “growth rescue (activation)” value was -0.841%.
